Screens as filed in PubChem.
Rows were chosen to be rich in hits. Some 4.6% of all compounds tested hit in one or more screens of this group.
USP7 block – human USP7 deubiquitinase inhibition; Q93009; purified USP7, Ub-rhodamine cleavage fluorescence; inhibition, % at 20 µM; 0.3% of 47,000 active; AID 1645854
Target sequence (Q93009 whole entry, looked up): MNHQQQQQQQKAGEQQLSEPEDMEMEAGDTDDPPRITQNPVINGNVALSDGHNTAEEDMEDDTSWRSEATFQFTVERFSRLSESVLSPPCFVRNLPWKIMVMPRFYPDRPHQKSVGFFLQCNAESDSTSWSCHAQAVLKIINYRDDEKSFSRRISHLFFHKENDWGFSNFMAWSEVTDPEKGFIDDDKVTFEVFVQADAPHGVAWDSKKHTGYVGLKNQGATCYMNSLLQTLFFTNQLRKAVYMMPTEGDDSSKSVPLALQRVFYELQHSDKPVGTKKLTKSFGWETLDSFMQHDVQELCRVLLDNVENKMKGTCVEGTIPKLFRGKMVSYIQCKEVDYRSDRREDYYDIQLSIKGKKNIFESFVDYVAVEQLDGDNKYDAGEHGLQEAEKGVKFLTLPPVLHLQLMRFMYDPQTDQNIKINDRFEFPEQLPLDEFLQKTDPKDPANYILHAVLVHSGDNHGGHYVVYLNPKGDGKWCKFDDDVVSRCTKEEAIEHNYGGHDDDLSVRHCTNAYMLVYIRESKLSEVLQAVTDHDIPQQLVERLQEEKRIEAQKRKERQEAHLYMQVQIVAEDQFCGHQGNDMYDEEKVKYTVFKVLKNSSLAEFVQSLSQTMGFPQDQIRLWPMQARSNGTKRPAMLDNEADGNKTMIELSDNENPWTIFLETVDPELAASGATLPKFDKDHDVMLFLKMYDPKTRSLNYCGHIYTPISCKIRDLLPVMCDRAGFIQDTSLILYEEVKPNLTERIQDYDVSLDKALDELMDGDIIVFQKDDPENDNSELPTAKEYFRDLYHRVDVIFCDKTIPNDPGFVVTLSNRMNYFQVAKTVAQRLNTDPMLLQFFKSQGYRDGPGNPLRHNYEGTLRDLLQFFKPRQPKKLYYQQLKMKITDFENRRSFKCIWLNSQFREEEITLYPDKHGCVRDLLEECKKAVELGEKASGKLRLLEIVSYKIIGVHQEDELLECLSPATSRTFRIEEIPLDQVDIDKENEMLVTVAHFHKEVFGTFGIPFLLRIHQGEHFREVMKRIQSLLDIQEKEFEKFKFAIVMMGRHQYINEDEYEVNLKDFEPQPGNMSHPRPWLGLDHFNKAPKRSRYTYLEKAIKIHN
USP10 inh – human USP10 deubiquitinase inhibition | 1.1% of 47,000 active | inhibition, % at 20 µM | purified USP10, Ub-rhodamine fluorescence, 60 min
USP8 block – inhibitors of human USP8 deubiquitinase; purified USP8, Ub-rhodamine cleavage fluorescence, 30 min; inhibition, % at 20 µM; 4.2% of 47,000 active
UCHL1 inh – inhibitors of human UCHL1 deubiquitinase; purified UCHL1, Ub-rhodamine cleavage fluorescence; inhibition, % at 20 µM; 0.2% of 47,000 active
* hit, by the source's call. Cut-off read from the data, not from the text of the source: active = inhibition above about 30%; inactive = the rest.

SMILES	USP7 block	USP10 inh	USP8 block	UCHL1 inh
CCn1c(=O)n(CC(=O)c2ccc(F)cc2F)c2c(C(N)=O)nc(-c3ccco3)nc21	25	7	48*	13
Cc1ccc(-n2c(=O)c3ccccc3n(Cc3c(F)cccc3Cl)c2=O)cc1	3	3	13	-1
COc1cccc(C(=O)Nc2ccc(-n3cnnn3)cc2)c1	5	2	4	2
O=C(Nc1cc(Cl)ccc1NCc1ccccc1)c1cc(=O)[nH]c2ccccc12	0	-3	44*	-2
O=C(Nc1cc(F)c2nc(N3CCOCC3)ccc2c1)C1CCC1	-4	0	78*	3
O=S1(=O)NC2(CCN(Cc3ccccn3)CC2)Nc2ccccc21	5	-2	0	-1
Cc1nn(C)cc1C(C(=O)NC1CCCCC1)N(C(=O)CN1C(=O)c2ccccc2S1(=O)=O)c1ccc2c(c1)OCO2 (stereo not given)	19	40*	16	12
Nc1cccnc1Sc1ccccn1	-57	-5	40*	-27
Cc1cnc(NC(=O)c2ccccc2-c2ccccc2)s1	0	3	4	1
O=C1CC(c2ccco2)Cc2nc(N3CCc4ccccc43)ncc21 (stereo not given)	7	-1	40*	4
CC1(C)Oc2ccc(C(=O)N3CCC([C@@H]4NC(=O)N[C@H]5OCCC[C@H]54)CC3)cc2NC1=O	13	3	1	5
COc1cccc(/C=C2\C(=O)N(c3cccc(C)c3)C(=O)c3ccccc32)c1	-10	-7	66*	-8
CC(OC(=O)c1cc(S(=O)(=O)Nc2ccccc2F)ccc1Cl)C(=O)Nc1ccc([N+](=O)[O-])cc1C(F)(F)F (stereo not given)	2	36*	-97	6
CCOc1ccccc1NC(=O)N1CCCN(c2ncccc2C#N)CC1	3	-1	4	2
COC(=O)c1ccc(C2c3[nH]c4ccccc4c3C[C@@H]3C(=O)N(c4ccc5c(c4)OCCO5)C(=O)N23)cc1 (stereo not given in full)	8	48*	5	1
COc1cc(CO)cc2c1C(=O)c1c(O)cc(O)cc1C2=O	5	3	5	3
Cc1ccc(-n2nc(C)c3c2NC(=O)[C@@H](NC(=O)c2ccccc2)[C@@H]3c2ccc(F)cc2)cc1	7	2	0	3
CCCn1c(-c2ccc(F)cc2)cn2c(-c3ccccc3)c(-c3ccccc3)nc12	3	3	68*	0
CN(C)c1ccc(CNC(=O)c2nnc(C(=O)Nc3ccccc3)s2)cc1	18	14	37*	0
CC1(C)CC[C@]2(C(=O)O)CC[C@]3(C)C(=CCC4[C@@]5(C)CC[C@H](O)[C@@](C)(CO)C5CC[C@]43C)[C@@H]2C1 (stereo not given in full)	11	12	10	1
O=C(Nc1ccccc1)N1CCC(n2c(C3CCCC3)nc3cccnc32)C1 (stereo not given)	3	0	-16	-1
COc1ccc(CCNC(=O)c2ccc(Cn3c(=O)c4ccccc4n(Cc4cc(=O)n5ccccc5n4)c3=O)cc2)cc1OC	10	-3	1	2
O=C(COC(=O)C(Cc1c[nH]c2ccccc12)NC(=O)c1ccccc1Cl)Nc1ccc([N+](=O)[O-])cc1C(F)(F)F (stereo not given)	12	32*	57*	1
O=C(O)c1ccccc1-n1cc(Cn2cccn2)cn1	-1	0	-20	-3
Cc1c(C(=O)NCC2CCCCC2)nnn1-c1cccc2c1CCN(C1CCOCC1)C2	-8	-2	36*	1
SMILES	USP7 block	USP10 inh	USP8 block	UCHL1 inh
CC(C)NC(=O)COc1cccc(-c2noc(-c3ccccc3Cl)n2)c1	-8	0	0	1
N#Cc1c(-c2cccs2)cc(-c2cccs2)[nH]c1=O	-52	-9	-71	-71
CC1Oc2ccc(NC(=O)c3ccc(NS(=O)(=O)c4ccc5c(c4)OCCO5)cc3)cc2NC1=O (stereo not given)	9	4	-19	3
NC(=O)CN1Cc2ccccc2CN2C(=O)N(Cc3ccccc3)C(=O)C2C1 (stereo not given)	-6	-1	21	1
NS(=O)(=O)c1ccc(CCNC(=O)CSc2nc3ccccc3c(=O)n2Cc2ccc3c(c2)OCO3)cc1	6	27	53*	-1
COc1ccc(N2CCn3c(SCC(=O)Nc4cc(C)cc(C)c4)nnc32)cc1	5	4	50*	-1
CCN1[C@H]2CCN(C(=O)Nc3ccc(F)cc3)CC[C@@H]2Oc2ccccc2S1(=O)=O	7	3	-17	2
COc1ccc(CC(C#N)(C(=O)NC2CCCCC2)c2nc3ccccc3[nH]2)cc1 (stereo not given)	-12	-5	70*	-2
O=C(c1ccc2c(c1)OCO2)[C@@H]1[C@H](C(=O)OC(c2ccccc2)c2ccccc2)N2c3ccccc3C=CC2[C@@]12C(=O)Nc1ccccc12 (stereo not given in full)	-24	-5	19	-26
COc1cc(Cl)c(NC(=O)C2Cc3ccccc3N2C(=O)c2ccccc2)c(OC)c1 (stereo not given)	1	36*	-8	1
Cc1nc(Nc2ccc(Cl)cn2)sc1C(=O)NC1CCCC1	4	1	31*	-1
FC(F)(F)c1cccc(Nc2nc(-c3ccccn3)nc3ccccc23)c1	13	22	22	6
Cc1ccc(C(=O)N[C@@H]2C[C@@H](Oc3ccccc3)[C@H](O)[C@H]2O)nc1	-1	-2	0	0
Cc1cc(O)c(C)c(O)c1C=O	3	3	9	1
O=C(NC(Cc1ccccc1)c1nc2ccccc2[nH]1)c1ccccc1-c1ccccc1 (stereo not given)	1	-3	54*	0
COc1ccc(OC)c(C(C(=O)NC2CCCCC2)N(C(=O)c2ccc3c(c2)OCCO3)c2ccc(C)cc2)c1 (stereo not given)	8	8	33*	11
CCn1nnc2cc(C(=O)NCc3ccc4c(c3)OCO4)ccc21	-2	-1	-12	-3
O=C(c1cn(-c2ccccc2C(F)(F)F)nn1)c1ccc(Cl)cc1Cl	-26	6	22	7
CN(C)c1ncc(C(=O)N2C[C@@H](c3ccc(F)c(F)c3)[C@@]3(COCCC(=O)N3)C2)cn1	0	1	7	-3
O=C(Cn1ccc2ccn(Cc3ccccc3)c2c1=O)Nc1cccc(F)c1	6	9	32*	-1
O=C(NCc1ccc(S(=O)(=O)N2CCCCCC2)s1)C1CC1	2	1	12	-1
CCCn1c(=O)n(CC(=O)c2ccccc2F)c2c(C(N)=O)nc(-c3ccco3)nc21	7	-3	59*	2
O=C(Cn1ccc2ccc(N3CCOCC3)nc21)NCc1cccc(F)c1	-135	0	-250	-68
Nc1ccc(NS(=O)(=O)c2ccc3c(c2)OCCCO3)cc1	-1	1	33*	1
CN1c2ccc(Cl)cc2-c2nc(SCC(=O)Nc3ccc(F)cc3)ncc2S1(=O)=O	3	11	50*	-3
CCOc1ccccc1NC(=O)Cn1c(=O)n(CCC(=O)NC2CCCC2)c(=O)c2ccccc21	3	2	26	1
Cc1ccc(C(=O)NCCc2nc(-c3ccc4c(c3)OCO4)n[nH]2)cc1F	-13	1	32*	2
Cn1c(SCC(=O)NCc2ccccc2)nnc1-c1cc2ccccc2o1	-2	5	30*	4
Cc1cc(S(=O)(=O)N2CCC(c3c(C)[nH]c4ccccc34)CC2)ccc1F	-5	-3	10	1
